Common to all, as to format: functional
The target in assay [1] is Solute carrier family 2, facilitated glucose transporter member 1 (Homo sapiens) (UniProt P11166). As to the kind of experiment: ST_JUDE_LEISH: Cytotoxicity at 2uM final concentration against transgenic Leishmania Mexicana promastigotes LmGLUT1 that are glucose transport deficient and complemented with the human glucose transporter GLUT1. Activity is measured by DNA content using SYBR green in vitro.

Assay [2] concerns the target Hexose transporter 1 (Plasmodium falciparum) (UniProt O97467). As to the kind of experiment: ST_JUDE_LEISH: Cytotoxicity at 2uM final concentration against transgenic Leishmania Mexicana promastigotes LmPfHT that are glucose transport deficient and complemented with the Plasmodium falciparum hexose transporter. Activity is measured by DNA content using SYBR green in vitro.

Assay [3] concerns the target Glucose transporter (Leishmania mexicana) (UniProt O61059). Nature of the assay: ST_JUDE_LEISH: Cytotoxicity at 2uM final concentration against transgenic Leishmania Mexicana promastigotes LmGT2 that are glucose transport deficient and complemented with the L. Mexicana glucose transporter 2. Activity is measured by DNA content using SYBR green in vitro.

Solute carrier family 2, facilitated glucose transporter member 1 (Homo sapiens), sequence (P11166 whole entry): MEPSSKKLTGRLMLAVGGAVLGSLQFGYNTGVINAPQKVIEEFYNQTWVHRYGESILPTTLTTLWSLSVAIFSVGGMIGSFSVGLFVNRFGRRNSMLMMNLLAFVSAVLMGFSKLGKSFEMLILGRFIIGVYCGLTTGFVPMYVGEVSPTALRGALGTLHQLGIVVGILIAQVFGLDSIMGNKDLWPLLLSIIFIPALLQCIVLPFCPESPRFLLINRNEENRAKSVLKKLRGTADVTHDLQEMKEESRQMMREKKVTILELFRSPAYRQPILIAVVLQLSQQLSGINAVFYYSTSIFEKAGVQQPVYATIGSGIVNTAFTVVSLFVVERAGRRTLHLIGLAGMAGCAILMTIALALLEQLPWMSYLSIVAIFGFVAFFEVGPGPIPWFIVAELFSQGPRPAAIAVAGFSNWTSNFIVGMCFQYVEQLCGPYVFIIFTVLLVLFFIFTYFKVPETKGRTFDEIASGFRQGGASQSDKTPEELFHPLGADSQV

Broadly, the inhibition is the drop in the measured response relative to a control, in per cent. On to `COc1ccc(Cl)cc1N1CCN(CCCNC(=O)c2ccc(-c3nc4cc(Cl)c(Cl)cc4[nH]3)c(C)c2)CC1`, for which the inhibition in assay [1] turned out to be 1.66%; in assay [2], 0.9%; in assay [3] it was 1.04%.
As to `Cc1nc2ccc(F)cc2n1C1CCN(C(=O)Cc2ccc(F)c(F)c2)CC1`, the inhibition in assay [1] was -1.6%; in assay [2], -1.91%; in assay [3], 1.89%.
For the compound `O=S(=O)(NCCN1CCCC1)c1cccc(-c2ccccc2CNC2Cc3ccccc3C2)c1`, the inhibition in assay [1] is 60.1%; in assay [2], 16%; in assay [3] it was 10.6%.
In the case of `O=C(Nc1cccc(OCCN2CCCC2)c1)Nc1ccc(Cl)c(Cl)c1`, the figures for the inhibition in assay [1], in assay [2] and in assay [3] were 1.92%, 2.15% and 4.58%, respectively.
For `O=C(Nc1cccc(-c2cccc(-c3nc4ccccc4[nH]3)c2)c1)Nc1ccc(Cl)c(Cl)c1`, the inhibition came to 6.2% in assay [1], 6.7% in assay [2] and 7.6% in assay [3].
In the same order, the values of `CCCCCC(C)N/C(=N/c1ccccc1Br)Nc1ccc([N+](=O)[O-])cc1O` (centres undefined) are 1.52%, 1.7% and 0.95%.
Turning to `CCOc1cc(C(=O)NC2CCN(Cc3ccccc3)C2)ccc1-c1nc2cc(Cl)ccc2[nH]1` (centres undefined), the figures for the inhibition in assay [1], in assay [2] and in assay [3] were 6.92%, 3.47% and 6.92%, respectively.
In the case of `COc1cc2ncnc(NCCc3ccccc3Cl)c2cc1OC`, the inhibition is -1.61% in assay [1], -0.48% in assay [2] and -0.92% in assay [3].
Regarding `CC1CCN(Cc2ccc(NC(=O)c3cc4ccc5cccnc5c4[nH]3)cc2)CC1`, the inhibition amounted to 7.7% in assay [1], 7.81% in assay [2] and 7.77% in assay [3].
Taken in the same sequence, the figures for `N=C(N)NC(=O)Nc1ccc(Cl)c(C(F)(F)F)c1` were 1.17%, 2.97% and 1.44%.
Turning to `CC(C)(C)c1ccc(CN2CCCCC(NC(=O)c3cc(-c4ccccc4Cl)cs3)C2)cc1` (centres undefined), the inhibition in assay [1] is 2.83%; in assay [2] it was 3.91%; in assay [3] it was 1%.
In the case of `N#Cc1cccc(C(=O)Nc2ccc(-c3ccc(CN4CCCC4)cc3)cc2)c1`, the inhibition in assay [1] was determined as 7.84%; in assay [2], 6.53%; in assay [3] it was 3.78%.
In the same order, the values of `O=C(Nc1ccc(Cl)cc1)c1cccc(S(=O)(=O)NC2CCN(CC3CCCCC3)CC2)c1` are 0.8%, 1.68% and 3.31%.

Source of the values: ChEMBL document CHEMBL3433997, “St. Jude Leishmania screening dataset” (2016).
